Assay results from PubChem BioAssay (Tox21).
Values joined by “and” are separate entries in the source; they are usually repeats but may differ in a detail not shown here. Identical values can stand only once. Inconclusive results are not listed. Active and inactive are the calls of the source. Unless noted, calls come from the whole dose curve; as a rule, active = well fitted curve in the direction sought with a large enough effect in the repeat runs; inconclusive = weak or mixed curves; inactive = no such curve, though single readings can be large; an effect the other way counts as inactive or inconclusive.

Key:
[1] = qHTS assay for small molecules that induce genotoxicity in human embryonic kidney cells expressing luciferase-tagged ATAD5 (AID 651632); note: nearly all actives have a fitted effect of over 15% in size
In short: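 Cells were seeded at 2,000 per well, dosed with compound, and incubated 16 hr at 37C in 5% CO2. Luciferase activity was then quantified after a 30 min room-temperature incubation with Amplite.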

[2] = qHTS assay for small molecule agonists of the p53 signaling pathway - cell viability (AID 651633; calls by dose curve; note: nearly all actives have a fitted effect of over 30% in size; note: potency is the fitted concentration of half-maximal effect)
In short: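 p53RE-bla cells were treated with compound for 16 hours at 37 C. Cytotoxicity was then measured as CellTiter-Glo luminescence after 30 min at room temperature.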

[3] = qHTS assay for small molecules that induce genotoxicity in human embryonic kidney cells expressing luciferase-tagged ATAD5 - cell viability (AID 651634; calls by dose curve; note: nearly all actives have a fitted effect of over 25% in size; note: potency is the fitted concentration of half-maximal effect)
In short: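 Cells (HEK293T, luciferase-tagged ATAD5) are seeded at 2,000 per well, dosed with compound or DMSO vehicle, and incubated 15.5 hr at 37C and 5% CO2. CellTiter-Fluor is added for 30 min before fluorescence is measured.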

[4] = qHTS assay for small molecule disruptors of the mitochondrial membrane potential - cell viability (AID 720634; calls by dose curve; note: nearly all actives have a fitted effect of over 20% in size; note: potency is the fitted concentration of half-maximal effect)
In short: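 Cytotoxicity was measured by ATP quantitation in HepG2 wells that had first been treated with compound for 1 hr and stained with m-MPI dye; CellTiter-Glo incubation was 30 min at room temperature.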

[5] = qHTS assay to test for compound auto fluorescence at 590 nm (red) in HepG2 cells (AID 720674)
In short: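 Fluorescence at 590 nm emission following 540 nm excitation was recorded from HepG2 wells one hour after compound transfer, with DMSO-only wells as vehicle and Rose Bengal sodium equivalency as the scale.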

[6] = qHTS assay to test for compound auto fluorescence at 535 nm (green) in HepG2 cells (AID 720675)
[7] = qHTS assay to test for compound auto fluorescence at 460 nm (blue) in HEK293 cells (AID 720678)
In short: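 Blue read-out at excitation 405 nm and emission 460 nm follows overnight compound exposure of HEK293 cells at 37C in 5% CO2. Activity is given as auto fluorescence equivalency to triamterene.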

[8] = qHTS assay to test for compound auto fluorescence at 590 nm (red) in HEK293 cells (AID 720679)
In short: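 Red channel, Ex/Em 540/590nm; signal expressed as equivalency to Rose Bengal sodium. HEK293, 2,000 cells/well, 10% dialyzed FBS; 23 nL compound pinned after 4-5 hr attachment; overnight 37C/5% CO2 before reading.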

[9] = qHTS assay to test for compound auto fluorescence at 535 nm (green) in HEK293 cells (AID 720680)
[10] = qHTS assay to test for compound auto fluorescence at 460 nm (blue) in HEK293 cell free culture (AID 720681)
In short: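 Compounds were added to cell-free DMEM with 10% FBS and fluorescence read directly. The blue channel used 405 nm excitation and 460 nm emission, with triamterene as the reference fluorophore.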

[11] = qHTS assay to test for compound auto fluorescence at 535 nm (green) in HEK293 cell free culture (AID 720682)
In short: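 Green-label autofluorescence (485 nm excitation, 535 nm emission) measured on compound added to cell-free culture medium (DMEM, 10% FBS). Output is expressed relative to fluorescein.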

[12] = qHTS assay to test for compound auto fluorescence at 590 nm (red) in HepG2 cell free culture (AID 720684)
In short: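 Rose Bengal sodium served as the reference for red signal. Test compounds were dispensed into serum-containing MEM (10% FBS) without cells, and plates were read at 540/590 nm.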

[13] = qHTS assay to test for compound auto fluorescence at 460 nm (blue) in HepG2 cell free culture (AID 720685)
In short: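 Cell-free plates of MEM plus 10% FBS received 23 nL compound or DMSO vehicle; blue-channel (405/460 nm) intensity scored against triamterene as reference fluorophore.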

[14] = qHTS assay to test for compound auto fluorescence at 535 nm (green) in HepG2 cell free culture (AID 720686)
[15] = qHTS assay to test for compound auto fluorescence at 460 nm (blue) in HepG2 cells (AID 720687)
In short: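 HepG2 cells in MEM with 10% FBS, attached overnight at 37 C, were exposed to compound or DMSO for 1 hr at 37 C, 5% CO2. Blue fluorescence was read at 405/460 nm, with triamterene as reference fluorophore.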

[16] = molecular target: Glucocorticoid receptor (Homo sapiens) (UniProt P04150); test: qHTS assay to identify small molecule agonists of the glucocorticoid receptor (GR) signaling pathway (AID 720691; active = well fitted activation curve with a large enough effect in the signal ratio in the repeat runs, not every such curve was filed as active; the % refers to the signal ratio)
Glucocorticoid receptor (Homo sapiens), sequence (P04150 whole entry, looked up): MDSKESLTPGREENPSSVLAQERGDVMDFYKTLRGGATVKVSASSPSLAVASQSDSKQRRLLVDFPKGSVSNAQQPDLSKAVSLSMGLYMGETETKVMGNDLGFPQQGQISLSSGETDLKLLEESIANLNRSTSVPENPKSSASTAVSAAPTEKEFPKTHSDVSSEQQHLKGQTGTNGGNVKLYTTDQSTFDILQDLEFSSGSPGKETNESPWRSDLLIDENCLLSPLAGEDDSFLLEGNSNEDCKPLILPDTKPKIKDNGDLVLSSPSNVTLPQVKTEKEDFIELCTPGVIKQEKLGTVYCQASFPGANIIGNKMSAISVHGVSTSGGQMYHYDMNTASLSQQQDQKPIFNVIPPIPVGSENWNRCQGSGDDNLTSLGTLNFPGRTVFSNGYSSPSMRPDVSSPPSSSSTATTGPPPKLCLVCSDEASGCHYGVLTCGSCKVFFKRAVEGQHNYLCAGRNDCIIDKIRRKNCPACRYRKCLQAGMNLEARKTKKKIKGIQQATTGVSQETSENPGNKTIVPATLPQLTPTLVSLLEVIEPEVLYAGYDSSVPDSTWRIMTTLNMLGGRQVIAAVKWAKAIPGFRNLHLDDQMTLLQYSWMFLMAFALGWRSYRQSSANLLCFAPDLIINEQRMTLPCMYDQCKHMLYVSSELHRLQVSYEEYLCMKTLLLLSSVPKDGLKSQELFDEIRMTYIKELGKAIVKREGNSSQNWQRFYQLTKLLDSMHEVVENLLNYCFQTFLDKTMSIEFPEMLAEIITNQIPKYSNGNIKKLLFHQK
In short: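 Steps: seed GR-bla HeLa cells, incubate 4 h at 37 C/5% CO2; pin-transfer DMSO-dissolved compounds; incubate 18 h at 37 C; add LiveBLAzer B/G FRET substrate; after 2 h at room temperature, measure fluorescence.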

[17] = qHTS assay for small molecule disruptors of the mitochondrial membrane potential (AID 720635); note: potency is the fitted concentration of half-maximal effect
In short: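 HepG2 cells exposed to compound 1 hr at 37C, then Mito-MPS dye 30 min. Ratio read of aggregate (540/590 nm) versus monomer (490/535 nm) fluorescence.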

[18] = molecular target: Glucocorticoid receptor (Homo sapiens) (UniProt P04150); test: qHTS assay to identify small molecule antagonists of the glucocorticoid receptor (GR) signaling pathway (AID 720692; active = well fitted inhibition curve with a large enough effect in the signal ratio in the repeat runs, not every such curve was filed as active; the % refers to the signal ratio; note: potency is the fitted concentration of half-maximal effect)
In short: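 Antagonism was scored as loss of dexamethasone-driven (5 nM final) reporter signal in HeLa cells bearing a glucocorticoid response element–beta-lactamase construct, after 18 h compound exposure at 37 C and 2 h FRET substrate loading.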

[19] = qHTS assay to test for compound auto fluorescence at 590 nm (red) in HEK293 cell free culture (AID 720683)
In short: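 Cell-free wells of DMEM with 10% FBS received compound, and intrinsic fluorescence was read at excitation/emission 540/590 nm. Values expressed as equivalence to Rose Bengal sodium.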

Measured: Potency

COc1cccc(C(=O)CCN[C@@H](C)[C@H](O)c2ccccc2)c1
not listed: [17] | [18] | [19]
inactive: all other assays above

S=C=Nc1cccc2ccccc12
active: [2] 48.1 µM | [4] 48.1 µM | [17] 17.1 µM | [18] 17.2 µM
not listed: [8] | [16] | [19]
inactive: all other assays above

O=S(=O)(c1ccc(Cl)cc1)c1ccc(Cl)cc1
active: [17] 4.92 µM
not listed: [4] | [18]
inactive: all other assays above

Clc1ccc(C(c2ccc(Cl)cc2)C(Cl)(Cl)Cl)cc1
active: [2] 26.6 µM and 48.9 µM and 27.3 µM | [17] 21.1 µM and 19.5 µM and 15.4 µM | [18] 43.6 µM
not listed: [16]
inactive: all other assays above

CC1(C)CN=C(NN=C(/C=C/c2ccc(C(F)(F)F)cc2)/C=C/c2ccc(C(F)(F)F)cc2)NC1
active: [2] 27.3 µM | [3] 48.6 µM | [17] 17.2 µM
not listed: [4] | [16] | [18]
inactive: all other assays above

CCOCCOC(C)=O
not listed: [17] | [18]
inactive: all other assays above

COP(=S)(OC)Oc1cc(Cl)c(Br)cc1Cl
active: [4] 54.5 µM | [17] 6.86 µM
not listed: [16] | [18] | [19]
inactive: all other assays above

O=C(CBr)c1ccc(O)cc1
not listed: [17]
inactive: all other assays above

CC(C)(C)c1cc([N+](=O)[O-])cc(C(C)(C)C)c1O
active: [2] 48.6 µM | [3] 13.7 µM | [17] 0.122 µM
not listed: [4] | [16] | [18]
inactive: all other assays above

O=[N+]([O-])c1c2ccccc2cc2ccccc12
active: [17] 8.53 µM
not listed: [4] | [18] | [19]
inactive: all other assays above

CC1CCC(C(C)C)C(OC(=O)c2ccccc2N)C1 (stereo not given)
active: [2] 26.6 µM and 60.3 µM | [17] 13.3 µM and 17 µM
not listed: [4] | [16] | [19]
inactive: all other assays above

c1ccc(Nc2ccc3ccccc3c2)cc1
active: [4] 17.1 µM | [17] 8.58 µM and 13.7 µM
not listed: [8]
inactive: all other assays above

O=C1c2ccccc2C(=O)C1C(=O)C(c1ccccc1)c1ccc(Cl)cc1 (stereo not given)
active: [2] 24.3 µM | [3] 3.06 µM | [4] 61.1 µM | [17] 0.386 µM | [18] 12.3 µM
inactive: all other assays above

CCOc1cc(C(C)(C)C)ccc1C1COC(c2c(F)cccc2F)=N1 (stereo not given)
active: [2] 41.6 µM | [4] 29.5 µM | [17] 16.6 µM
not listed: [3] | [16] | [18]
inactive: all other assays above
